# Measurements published in publication PMC7862700, “An all-to-all approach to the identification of sequence-specific readers for epigenetic DNA modifications on cytosine”.
# Legend:
# Test in all cases: DAPPL (digital affinity profiling via proximity ligation, sequencing); 10 mM Tris-HCl pH 7.5, 50 mM NaCl, 1 mM DTT, 4% glycerol, room temperature, 30 min; GST-TFs on glutathione beads, 16-mer random dsDNA library, 0.1% formaldehyde crosslink after washing; high values mean tight binding
# FEV = biological target: T1, FEV (Homo sapiens, UniProt Q99581 1-238); conditions: protein: recombinant; tags: N-terminal GST; dsDNA, one strand shown
# T1 sequence: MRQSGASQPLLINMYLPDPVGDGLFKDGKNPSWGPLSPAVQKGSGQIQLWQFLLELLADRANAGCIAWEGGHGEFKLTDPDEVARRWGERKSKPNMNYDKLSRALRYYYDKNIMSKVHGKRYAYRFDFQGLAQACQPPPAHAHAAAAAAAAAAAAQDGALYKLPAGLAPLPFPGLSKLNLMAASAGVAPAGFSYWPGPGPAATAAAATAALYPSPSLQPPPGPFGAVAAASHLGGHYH
# Summary of the method: (§1)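 Pools were built from human transcription factors expressed in yeast as GST fusions, captured on glutathione beads and DNA-barcoded, along with a tag-only sample. Incubation with 200 nmole of a 16-mer random double-stranded DNA library lasted 30 min at room temperature in Tris/NaCl/DTT/glycerol buffer, and was followed by washing, 0.1% formaldehyde crosslinking, proximity ligation, PCR amplification and Illumina NextSeq500 sequencing. Binding signal is the quotient of each hexamer's read frequency for a factor and its frequency for the tag-only sample.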
# ETV5 = ETV5 (Homo sapiens, UniProt P41161 1-510); conditions: protein: recombinant; tags: N-terminal GST; dsDNA, one strand shown
# Summary of the method: as §1
# HSF1 = HSF1 (Homo sapiens, UniProt Q00613 1-529); conditions: protein: recombinant; tags: N-terminal GST; chain copies: 3; dsDNA, one strand shown
# Summary of the method: as §1
# SPIC = biological target: T2, SPIC (Homo sapiens, UniProt Q8N5J4 1-248); conditions: protein: recombinant; tags: N-terminal GST; dsDNA, one strand shown
# T2 sequence: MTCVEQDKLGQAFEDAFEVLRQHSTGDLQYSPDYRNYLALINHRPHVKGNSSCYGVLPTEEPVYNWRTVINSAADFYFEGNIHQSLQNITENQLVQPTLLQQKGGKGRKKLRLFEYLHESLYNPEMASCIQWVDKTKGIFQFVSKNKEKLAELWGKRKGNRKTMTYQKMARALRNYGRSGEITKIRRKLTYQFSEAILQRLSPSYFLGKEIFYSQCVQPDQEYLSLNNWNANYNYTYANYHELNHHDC
# Summary of the method: as §1
# ELF4 = ELF4 (Homo sapiens, UniProt Q99607 1-663); conditions: protein: recombinant; tags: N-terminal GST; dsDNA, one strand shown
# Summary of the method: as §1
# ELK4 = biological target: T3, ELK4 (Homo sapiens, UniProt P28324-2 1-405); conditions: protein: recombinant; tags: N-terminal GST; dsDNA, one strand shown
# T3 sequence: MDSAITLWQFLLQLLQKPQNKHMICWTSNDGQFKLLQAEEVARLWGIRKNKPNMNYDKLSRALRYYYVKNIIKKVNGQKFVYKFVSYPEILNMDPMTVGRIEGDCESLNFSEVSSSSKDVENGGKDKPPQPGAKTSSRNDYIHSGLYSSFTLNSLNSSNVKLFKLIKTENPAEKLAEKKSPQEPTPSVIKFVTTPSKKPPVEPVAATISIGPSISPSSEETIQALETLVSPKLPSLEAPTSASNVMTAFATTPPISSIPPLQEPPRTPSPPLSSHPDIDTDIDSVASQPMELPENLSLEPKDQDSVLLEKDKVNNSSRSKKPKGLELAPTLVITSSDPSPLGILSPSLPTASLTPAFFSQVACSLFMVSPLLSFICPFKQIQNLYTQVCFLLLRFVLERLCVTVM
# Summary of the method: as §1
# ETV2 = biological target: T4, ETV2 (Homo sapiens, UniProt O00321 1-342); conditions: protein: recombinant; tags: N-terminal GST; dsDNA, one strand shown
# T4 sequence: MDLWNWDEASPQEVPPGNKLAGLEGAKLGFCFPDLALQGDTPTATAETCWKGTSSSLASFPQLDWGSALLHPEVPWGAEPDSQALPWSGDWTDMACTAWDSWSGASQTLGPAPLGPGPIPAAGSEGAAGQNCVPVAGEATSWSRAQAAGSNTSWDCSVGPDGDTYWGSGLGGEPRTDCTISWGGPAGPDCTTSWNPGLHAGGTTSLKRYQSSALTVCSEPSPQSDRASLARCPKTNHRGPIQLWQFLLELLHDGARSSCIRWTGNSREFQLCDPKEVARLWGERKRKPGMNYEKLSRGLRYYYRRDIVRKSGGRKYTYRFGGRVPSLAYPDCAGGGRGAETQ
# Summary of the method: as §1
# ELF3 = biological target: T5, ELF3 (Homo sapiens, UniProt P78545 1-371); conditions: protein: recombinant; tags: N-terminal GST; dsDNA, one strand shown
# T5 sequence: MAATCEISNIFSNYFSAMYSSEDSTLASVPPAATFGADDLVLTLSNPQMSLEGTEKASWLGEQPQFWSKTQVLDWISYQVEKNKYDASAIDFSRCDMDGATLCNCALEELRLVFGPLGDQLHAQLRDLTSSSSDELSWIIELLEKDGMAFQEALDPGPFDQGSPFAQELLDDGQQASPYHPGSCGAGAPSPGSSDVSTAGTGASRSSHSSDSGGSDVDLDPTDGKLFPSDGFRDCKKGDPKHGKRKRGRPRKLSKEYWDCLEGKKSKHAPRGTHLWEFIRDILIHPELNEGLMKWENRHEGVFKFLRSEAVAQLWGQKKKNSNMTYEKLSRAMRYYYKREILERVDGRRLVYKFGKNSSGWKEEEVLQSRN
# Summary of the method: as §1
# CRX = CRX (Homo sapiens, UniProt O43186 1-299); conditions: protein: recombinant; tags: N-terminal GST; dsDNA, one strand shown
# Summary of the method: as §1
# ETV1 = ETV1 (Homo sapiens, UniProt P50549 1-477); conditions: protein: recombinant; tags: N-terminal GST; dsDNA, one strand shown
# Summary of the method: as §1
# ERF = biological target: T6, ERF (Homo sapiens, UniProt P50548 1-548); conditions: protein: recombinant; tags: N-terminal GST; dsDNA, one strand shown
# T6 sequence: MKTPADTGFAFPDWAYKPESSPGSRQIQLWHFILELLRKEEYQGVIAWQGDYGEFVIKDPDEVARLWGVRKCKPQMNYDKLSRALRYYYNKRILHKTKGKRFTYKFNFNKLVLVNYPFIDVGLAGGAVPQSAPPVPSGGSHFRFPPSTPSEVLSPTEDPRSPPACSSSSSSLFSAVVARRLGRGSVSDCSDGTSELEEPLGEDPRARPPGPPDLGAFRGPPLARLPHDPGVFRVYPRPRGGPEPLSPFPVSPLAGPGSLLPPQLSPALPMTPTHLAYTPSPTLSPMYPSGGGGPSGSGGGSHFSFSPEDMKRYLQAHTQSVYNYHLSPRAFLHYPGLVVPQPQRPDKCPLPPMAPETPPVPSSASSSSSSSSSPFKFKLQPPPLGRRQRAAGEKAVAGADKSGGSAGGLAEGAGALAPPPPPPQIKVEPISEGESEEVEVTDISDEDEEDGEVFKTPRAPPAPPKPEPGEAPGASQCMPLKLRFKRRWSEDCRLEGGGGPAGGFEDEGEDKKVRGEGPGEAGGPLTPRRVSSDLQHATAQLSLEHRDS
# Summary of the method: as §1
# ETV3L = biological target: T7, ETV3L (Homo sapiens, UniProt Q6ZN32 1-361); conditions: protein: recombinant; tags: N-terminal GST; dsDNA, one strand shown
# T7 sequence: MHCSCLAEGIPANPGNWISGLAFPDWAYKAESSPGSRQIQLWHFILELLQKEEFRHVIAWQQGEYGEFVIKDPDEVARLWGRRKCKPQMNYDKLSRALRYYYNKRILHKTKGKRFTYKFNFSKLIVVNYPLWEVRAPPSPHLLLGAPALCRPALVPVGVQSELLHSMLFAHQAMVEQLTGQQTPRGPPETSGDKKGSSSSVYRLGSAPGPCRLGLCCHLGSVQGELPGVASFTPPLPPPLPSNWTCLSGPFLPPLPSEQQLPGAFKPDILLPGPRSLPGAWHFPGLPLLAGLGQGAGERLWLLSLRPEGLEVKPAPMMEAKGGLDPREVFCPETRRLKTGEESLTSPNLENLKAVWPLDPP
# Summary of the method: as §1
# ETS2 = biological target: T8, ETS2 (Homo sapiens, UniProt P15036 1-469); conditions: protein: recombinant; tags: N-terminal GST; dsDNA, one strand shown
# T8 sequence: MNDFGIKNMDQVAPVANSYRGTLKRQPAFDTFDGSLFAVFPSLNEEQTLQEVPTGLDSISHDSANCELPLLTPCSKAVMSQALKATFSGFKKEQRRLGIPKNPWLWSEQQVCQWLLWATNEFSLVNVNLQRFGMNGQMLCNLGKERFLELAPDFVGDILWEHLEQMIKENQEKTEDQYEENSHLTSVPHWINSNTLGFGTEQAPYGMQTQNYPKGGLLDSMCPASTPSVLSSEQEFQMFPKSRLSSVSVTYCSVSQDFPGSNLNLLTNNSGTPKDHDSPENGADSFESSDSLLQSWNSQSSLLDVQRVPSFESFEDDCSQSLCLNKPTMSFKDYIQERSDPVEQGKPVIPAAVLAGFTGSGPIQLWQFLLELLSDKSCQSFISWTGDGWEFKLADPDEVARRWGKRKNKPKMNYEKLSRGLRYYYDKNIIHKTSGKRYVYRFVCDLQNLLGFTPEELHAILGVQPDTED
# Summary of the method: as §1
# SPDEF = biological target: T9, SPDEF (Homo sapiens, UniProt O95238 1-335); conditions: protein: recombinant; tags: N-terminal GST; dsDNA, one strand shown
# T9 sequence: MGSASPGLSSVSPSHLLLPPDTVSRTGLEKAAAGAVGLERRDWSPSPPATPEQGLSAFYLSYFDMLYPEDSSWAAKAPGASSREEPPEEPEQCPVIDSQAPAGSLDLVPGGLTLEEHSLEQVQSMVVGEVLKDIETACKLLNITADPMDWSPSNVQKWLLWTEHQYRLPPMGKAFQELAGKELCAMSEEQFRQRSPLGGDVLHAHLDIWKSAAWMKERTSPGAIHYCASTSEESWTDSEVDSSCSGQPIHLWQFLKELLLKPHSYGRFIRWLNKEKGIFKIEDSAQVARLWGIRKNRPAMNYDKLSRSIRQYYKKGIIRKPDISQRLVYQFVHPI
# Summary of the method: as §1
# ETV7 = biological target: T10, ETV7 (Homo sapiens, UniProt Q9Y603 1-341); conditions: protein: recombinant; tags: N-terminal GST; dsDNA, one strand shown
# T10 sequence: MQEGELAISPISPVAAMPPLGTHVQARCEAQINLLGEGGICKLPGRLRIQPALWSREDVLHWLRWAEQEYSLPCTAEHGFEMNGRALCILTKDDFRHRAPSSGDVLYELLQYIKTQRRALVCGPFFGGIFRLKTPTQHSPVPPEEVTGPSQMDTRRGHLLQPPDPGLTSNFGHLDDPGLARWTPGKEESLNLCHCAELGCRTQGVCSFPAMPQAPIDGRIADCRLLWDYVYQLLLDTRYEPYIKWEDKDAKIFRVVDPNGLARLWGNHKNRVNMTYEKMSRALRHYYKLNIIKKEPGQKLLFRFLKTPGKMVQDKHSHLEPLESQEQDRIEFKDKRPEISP
# Summary of the method: as §1
# ELF5 = biological target: T11, ELF5 (Homo sapiens, UniProt Q9UKW6-2 1-255); conditions: protein: recombinant; tags: N-terminal GST; dsDNA, one strand shown
# T11 sequence: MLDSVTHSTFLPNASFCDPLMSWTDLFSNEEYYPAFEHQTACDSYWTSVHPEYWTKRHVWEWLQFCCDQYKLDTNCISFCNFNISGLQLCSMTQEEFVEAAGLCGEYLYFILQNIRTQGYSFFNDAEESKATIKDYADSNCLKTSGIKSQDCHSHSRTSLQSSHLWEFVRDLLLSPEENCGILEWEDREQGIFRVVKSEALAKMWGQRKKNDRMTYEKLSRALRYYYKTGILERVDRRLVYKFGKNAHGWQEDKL
# Summary of the method: as §1
# ETV3 = biological target: T12, ETV3 (Homo sapiens, UniProt P41162-2 1-143); conditions: protein: recombinant; tags: N-terminal GST; dsDNA, one strand shown
# T12 sequence: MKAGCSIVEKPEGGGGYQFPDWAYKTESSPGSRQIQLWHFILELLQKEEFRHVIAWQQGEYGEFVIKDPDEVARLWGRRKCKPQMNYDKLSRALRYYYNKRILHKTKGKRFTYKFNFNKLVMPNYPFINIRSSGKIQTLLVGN
# Summary of the method: as §1
# ETV6 = ETV6 (Homo sapiens, UniProt P41212 1-452); conditions: protein: recombinant; tags: N-terminal GST; dsDNA, one strand shown
# Summary of the method: as §1
# Sequence of CRX (O43186 whole entry): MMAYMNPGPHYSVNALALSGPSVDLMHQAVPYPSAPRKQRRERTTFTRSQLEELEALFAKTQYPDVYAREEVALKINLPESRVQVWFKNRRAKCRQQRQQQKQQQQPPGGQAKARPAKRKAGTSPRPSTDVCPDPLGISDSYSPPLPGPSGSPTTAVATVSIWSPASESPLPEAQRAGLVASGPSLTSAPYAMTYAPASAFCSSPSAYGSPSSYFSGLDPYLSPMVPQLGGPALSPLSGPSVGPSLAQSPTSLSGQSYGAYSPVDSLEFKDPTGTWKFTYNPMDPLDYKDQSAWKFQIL
# Sequence of ETV1 (P50549 whole entry): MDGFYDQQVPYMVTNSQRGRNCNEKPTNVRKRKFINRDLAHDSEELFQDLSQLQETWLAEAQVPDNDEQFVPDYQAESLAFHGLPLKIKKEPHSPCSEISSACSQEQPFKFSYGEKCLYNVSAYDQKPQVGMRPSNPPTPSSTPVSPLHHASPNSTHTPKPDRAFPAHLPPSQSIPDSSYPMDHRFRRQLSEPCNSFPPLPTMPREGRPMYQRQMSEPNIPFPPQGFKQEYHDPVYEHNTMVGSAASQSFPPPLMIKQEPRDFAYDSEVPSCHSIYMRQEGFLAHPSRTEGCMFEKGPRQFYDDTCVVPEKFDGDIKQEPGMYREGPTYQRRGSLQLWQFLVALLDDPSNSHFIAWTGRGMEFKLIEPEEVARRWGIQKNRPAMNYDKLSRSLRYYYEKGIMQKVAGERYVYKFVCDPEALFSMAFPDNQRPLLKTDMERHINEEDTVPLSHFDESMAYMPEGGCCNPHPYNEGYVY
# Sequence of ELF4 (Q99607 whole entry): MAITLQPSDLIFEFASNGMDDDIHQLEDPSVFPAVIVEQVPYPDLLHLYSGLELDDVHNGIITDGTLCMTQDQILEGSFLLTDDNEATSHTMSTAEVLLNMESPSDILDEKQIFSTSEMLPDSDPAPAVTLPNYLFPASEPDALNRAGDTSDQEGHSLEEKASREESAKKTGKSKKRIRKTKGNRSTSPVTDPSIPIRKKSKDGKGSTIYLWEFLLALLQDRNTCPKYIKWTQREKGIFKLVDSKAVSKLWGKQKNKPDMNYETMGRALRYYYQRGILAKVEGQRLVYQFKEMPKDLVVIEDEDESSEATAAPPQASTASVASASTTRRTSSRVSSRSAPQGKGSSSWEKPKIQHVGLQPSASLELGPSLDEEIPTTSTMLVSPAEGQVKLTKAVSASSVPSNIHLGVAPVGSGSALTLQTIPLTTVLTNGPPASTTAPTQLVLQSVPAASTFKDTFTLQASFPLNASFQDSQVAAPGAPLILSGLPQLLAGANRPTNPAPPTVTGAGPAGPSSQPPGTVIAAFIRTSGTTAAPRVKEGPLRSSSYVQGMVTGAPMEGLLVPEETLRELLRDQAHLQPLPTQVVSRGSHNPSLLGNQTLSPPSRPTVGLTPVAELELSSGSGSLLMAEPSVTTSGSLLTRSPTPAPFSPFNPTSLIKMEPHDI
# Sequence of ETV5 (P41161 whole entry): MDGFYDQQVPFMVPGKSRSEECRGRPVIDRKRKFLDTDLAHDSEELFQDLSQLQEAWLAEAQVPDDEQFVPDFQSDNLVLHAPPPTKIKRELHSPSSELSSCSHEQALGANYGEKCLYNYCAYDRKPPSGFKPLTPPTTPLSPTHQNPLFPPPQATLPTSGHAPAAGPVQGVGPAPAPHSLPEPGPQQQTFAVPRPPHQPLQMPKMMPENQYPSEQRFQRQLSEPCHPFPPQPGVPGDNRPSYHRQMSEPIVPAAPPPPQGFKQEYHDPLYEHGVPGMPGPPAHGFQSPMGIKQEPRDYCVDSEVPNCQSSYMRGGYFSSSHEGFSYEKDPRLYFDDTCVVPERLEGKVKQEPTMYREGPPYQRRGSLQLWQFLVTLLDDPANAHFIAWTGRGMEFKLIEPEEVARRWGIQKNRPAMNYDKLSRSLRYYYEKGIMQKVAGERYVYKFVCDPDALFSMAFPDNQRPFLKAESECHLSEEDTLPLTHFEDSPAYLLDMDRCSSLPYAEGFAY
# Sequence of HSF1 (Q00613 whole entry): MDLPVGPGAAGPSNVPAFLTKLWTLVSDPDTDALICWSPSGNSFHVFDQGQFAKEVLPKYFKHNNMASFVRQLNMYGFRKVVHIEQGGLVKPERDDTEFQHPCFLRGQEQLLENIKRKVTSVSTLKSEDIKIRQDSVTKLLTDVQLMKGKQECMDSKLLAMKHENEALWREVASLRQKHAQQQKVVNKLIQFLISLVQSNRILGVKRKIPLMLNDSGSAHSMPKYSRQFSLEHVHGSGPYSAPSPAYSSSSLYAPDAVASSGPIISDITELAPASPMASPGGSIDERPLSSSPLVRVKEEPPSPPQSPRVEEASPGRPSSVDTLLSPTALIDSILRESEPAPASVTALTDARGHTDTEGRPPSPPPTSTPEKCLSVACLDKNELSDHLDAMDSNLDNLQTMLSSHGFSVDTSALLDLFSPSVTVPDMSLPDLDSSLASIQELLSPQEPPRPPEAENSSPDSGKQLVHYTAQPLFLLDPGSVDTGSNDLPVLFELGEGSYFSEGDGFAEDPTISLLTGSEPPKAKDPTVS
# Sequence of ETV6 (P41212 whole entry): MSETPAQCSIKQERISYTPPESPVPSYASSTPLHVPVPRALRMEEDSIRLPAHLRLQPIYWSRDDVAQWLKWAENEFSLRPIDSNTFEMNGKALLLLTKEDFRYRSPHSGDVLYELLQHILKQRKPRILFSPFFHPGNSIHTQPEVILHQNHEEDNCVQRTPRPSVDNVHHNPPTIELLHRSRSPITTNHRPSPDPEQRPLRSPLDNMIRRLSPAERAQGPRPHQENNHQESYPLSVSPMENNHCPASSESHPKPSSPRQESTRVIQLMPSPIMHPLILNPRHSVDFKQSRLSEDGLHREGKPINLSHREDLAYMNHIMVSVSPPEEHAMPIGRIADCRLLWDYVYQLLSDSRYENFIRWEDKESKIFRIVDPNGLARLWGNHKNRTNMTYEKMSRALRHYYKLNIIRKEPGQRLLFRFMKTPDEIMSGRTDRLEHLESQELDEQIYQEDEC
sequence,measurement,setting,value
TATCTC,binding signal,FEV,"1.27 fold enrichment (6-mer frequency, TF over GST control)"
same,binding signal,ETV5,"1.2 fold enrichment (6-mer frequency, TF over GST control)"
same,binding signal,HSF1,"1.45 fold enrichment (6-mer frequency, TF over GST control)"
same,binding signal,SPIC,"1.21 fold enrichment (6-mer frequency, TF over GST control)"
same,binding signal,ELF4,"1.21 fold enrichment (6-mer frequency, TF over GST control)"
same,binding signal,ELK4,"1.27 fold enrichment (6-mer frequency, TF over GST control)"
same,binding signal,ETV2,"1.18 fold enrichment (6-mer frequency, TF over GST control)"
same,binding signal,ELF3,"1.16 fold enrichment (6-mer frequency, TF over GST control)"
same,binding signal,CRX,"1.76 fold enrichment (6-mer frequency, TF over GST control)"
same,binding signal,ETV1,"1.3 fold enrichment (6-mer frequency, TF over GST control)"
same,binding signal,ERF,"1.3 fold enrichment (6-mer frequency, TF over GST control)"
same,binding signal,ETV3L,"1.3 fold enrichment (6-mer frequency, TF over GST control)"
same,binding signal,ETS2,"1.27 fold enrichment (6-mer frequency, TF over GST control)"
same,binding signal,SPDEF,"1.22 fold enrichment (6-mer frequency, TF over GST control)"
same,binding signal,ETV7,"1.21 fold enrichment (6-mer frequency, TF over GST control)"
same,binding signal,ELF5,"1.23 fold enrichment (6-mer frequency, TF over GST control)"
same,binding signal,ETV3,"1.13 fold enrichment (6-mer frequency, TF over GST control)"
same,binding signal,ETV6,"1.21 fold enrichment (6-mer frequency, TF over GST control)"
